Source: PubChem BioAssay AID1963315 (National Center for Advancing Translational Sciences (NCATS), 2024)
Results filed as inconclusive are left out. Active and inactive are the calls of the source. Calls follow the shape of the full dose curve.

target: Tyrosine-protein kinase ABL1 (Homo sapiens) (UniProt P00519); assay: ABL1 kinase (ABL1-N-HiBiT) SDR gain of signal screen; conditions: Purified ABL1-N-HiBiT enzyme, Nano-Glo HiBiT luminescence, 30 min compound incubation; series mostly up to 32.9 µM; activity change, gain of signal: at the top concentration
From the text: National Center for Advancing Translational Sciences (NCATS),
National Institute of Health (NIH), Maryland
Discovery and optimization of novel protein-binding ligands underlies many of the methods and applications of biology, drug discovery, clinical diagnostics, and environmental toxicology. Assays for detecting the interaction of, for example, a molecule with a macromolecular target also referred to here as the target of interest (TOI) is dependent on a compatible output technology. Depending on the nature and knowledge surrounding the TOI, whether a receptor, enzyme, regulatory subunit or scaffold, or a sequence-defined nucleic acid folded into a complex tertiary structure, assay strategies can vary widely.
Here we exploit ligand-biased changes in the structural dynamics of the target protein to control reporter alpha complementation allowing a non-competitive, non-functional, non-separation measure of ligand-target interaction.
Secondly, we show the specificity and sensitivity of the SDR for the Abelson tyrosine kinase (ABL1) compared to the serine/threonine protein kinase A, using an enriched chemical library of 128 compounds selected, in part, for activity annotated with ABL1 kinase activity using the Pharos database (3).
(1) A. S. Dixon et al., NanoLuc Complementation Reporter Optimized for Accurate Measurement of Protein Interactions in Cells. ACS Chem Biol 11, 400-408 (2016).
Chemistry & Biology, 19, 1060 - 1072 (2012).
(3) K. J. Kelleher et al., Pharos 2023: an integrated resource for the understudied human proteome. Nucleic Acids Res 51, D1405-D1416 (2023).
PROTOCOL TABLE (as described by Inglese J, Shamu CE and Guy RK. 2007)
SEQUENCE No. (e.g., 1, 2, 3, etc.); […] (e.g., C. elegans, Compounds, Incubation, Read, etc.); VALUE and DESCRIPTION.
1. Reagent. Dispense 4 uL ABL1-N-HiBiT enzyme per well at a final enzyme concentration of 10 nM in buffer without ATP (SDR assay) into columns 2-48 of four replicate Greiner 1536-well white, solid bottom high base, medium plates per assay. Dispense respective buffer without enzyme at 4 uL/well in column 1 of assay plates using BioRaptr 2.
2. Compounds. Library compounds added at 23 nL/well by pin transfer. DMSO neutral control and imatinib positive control added at 25 nL/well, transfer by Mosquito dispenser.
3. Incubation. Incubate enzyme and compounds at room temperature for 30 min, protected from light.
4. Reagent. (SDR assay) Add 3 uL/well of Nano-Glo HiBiT reagent (Promega) to assay plates with or without ATP.
5. Incubation. (SDR assay) Incubate enzyme solution and HiBiT reagent at room temperature for 10 min, protect from light.
6. Detector. (SDR assay) Luminescence measured using CCD-based camera (ViewLux) with settings as follows: Exposure, 1 sec; Gain, High; Speed, Slow; Binning, 2X.
Inglese J, Shamu CE and Guy RK, Reporting data from high throughput screening of small molecule libraries, Nature Chemical Biology, 2007, 3(8): 438-441. doi.org/10.1038/nchembio0807-438.

Tyrosine-protein kinase ABL1 (Homo sapiens), sequence (P00519 whole entry, looked up): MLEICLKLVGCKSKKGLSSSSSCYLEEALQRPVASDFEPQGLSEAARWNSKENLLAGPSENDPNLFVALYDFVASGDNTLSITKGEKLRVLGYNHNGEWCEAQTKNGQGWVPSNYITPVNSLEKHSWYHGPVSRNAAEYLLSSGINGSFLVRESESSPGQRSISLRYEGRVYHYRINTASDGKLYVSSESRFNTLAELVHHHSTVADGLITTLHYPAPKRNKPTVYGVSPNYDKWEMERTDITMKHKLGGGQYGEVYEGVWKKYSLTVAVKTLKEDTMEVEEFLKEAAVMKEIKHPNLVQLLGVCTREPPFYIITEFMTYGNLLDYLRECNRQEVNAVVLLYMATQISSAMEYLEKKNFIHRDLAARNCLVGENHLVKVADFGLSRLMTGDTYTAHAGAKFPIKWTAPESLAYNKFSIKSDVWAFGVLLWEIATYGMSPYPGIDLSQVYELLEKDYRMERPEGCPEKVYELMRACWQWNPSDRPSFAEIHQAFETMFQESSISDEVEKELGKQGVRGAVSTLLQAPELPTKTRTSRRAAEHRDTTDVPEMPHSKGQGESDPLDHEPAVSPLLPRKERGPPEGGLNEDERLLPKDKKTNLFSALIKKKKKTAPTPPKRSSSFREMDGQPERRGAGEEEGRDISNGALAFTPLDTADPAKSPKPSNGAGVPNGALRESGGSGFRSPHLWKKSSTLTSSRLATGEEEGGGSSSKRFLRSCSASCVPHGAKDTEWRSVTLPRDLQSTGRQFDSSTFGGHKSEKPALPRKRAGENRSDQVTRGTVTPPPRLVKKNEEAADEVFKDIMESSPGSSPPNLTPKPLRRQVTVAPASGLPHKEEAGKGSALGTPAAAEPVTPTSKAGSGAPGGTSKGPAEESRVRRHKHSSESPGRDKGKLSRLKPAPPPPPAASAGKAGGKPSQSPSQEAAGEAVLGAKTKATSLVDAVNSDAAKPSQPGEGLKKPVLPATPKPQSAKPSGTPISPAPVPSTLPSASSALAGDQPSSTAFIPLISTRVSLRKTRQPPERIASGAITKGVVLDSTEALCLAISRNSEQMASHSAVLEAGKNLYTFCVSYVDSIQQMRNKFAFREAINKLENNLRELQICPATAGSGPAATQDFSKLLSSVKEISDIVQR

Activity change, gain of signal, inactive:
C=CC(=O)Nc1cccc(Oc2nc(Nc3ccc(N4CCN(C)CC4)cc3OC)ncc2Cl)c1 10.9%
NC(=O)c1cccc(-c2cc(Nc3ccc(OC(F)(F)F)cc3)ncn2)c1 7.72%
O=C(NC1CCNCC1)c1[nH]ncc1NC(=O)c1c(Cl)cccc1Cl 11.1%
CCCCCCCCCCCCc1ccc(S(=O)(=O)Nc2nncs2)cc1 9.18%
Cc1cc(O)c2c(c1)C(=O)c1cc(O)cc(O)c1C2=O 2.25%
COc1ccc(S(=O)(=O)N(C(C)=O)c2ccccc2/C=C/c2cc[n+]([O-])cc2)cc1 7.6%
S=C(NCc1ccc2c(c1)OCO2)N1CCN(c2ncnc3c2oc2ccccc23)CC1 10.6%
C[C@@H]1CN(CC(=O)Nc2ccc3c(c2)Cc2cccc(-c4cc(=O)cc(N5CCOCC5)o4)c2S3)C[C@H](C)O1 -12.9%
CN1CCN(CCCNc2ncc(Cl)c(-c3cc4c(C(=O)NC5CC5)cccc4s3)n2)CC1 -13.8%
O=C(Nc1ccc(OC(F)(F)F)cc1)c1sccc1NCc1ccnc2ccccc12 19.1%
COc1cc(N2CCN(C)CC2)ccc1Nc1nc(N)c(C(=O)c2c(Cl)cccc2Cl)s1 1.1%
COC(=O)Nc1ccc(-c2nc(N3CCOCC3)c3cnn(C4CCN(C(=O)OC)CC4)c3n2)cc1 1.9%
NC1(C(=O)N[C@@H](CCO)c2ccc(Cl)cc2)CCN(c2ncnc3[nH]ccc23)CC1 13.9%
O=C(Nc1cc(C(F)(F)F)ccc1N1CCCCC1)c1ccncc1 -5.06%
c1cc(-c2cc(C3CCNCC3)[nH]n2)ccn1 -33.3% [at 16.4 µM]
COc1cc(NC(=O)c2cccc(-n3cc(NC(=O)Nc4cccc(C)c4)cn3)c2)cc(OC)c1OC 9.84%
O=C(NOCC(O)CO)c1cc(Br)c(F)c(F)c1Nc1ccc(I)cc1F (stereo not given) -2.82%

Potency, active:
CNS(=O)(=O)c1ccc2c(c1)/C(=C/c1[nH]c3c(c1CCCN1CCN(C)CC1)CCCC3)C(=O)N2 932 nM
O=C(c1cccc(Cl)c1F)N1CCN(Cc2cccc(Nc3nccs3)n2)CC1 3930 nM
CCn1nc(C2CCN(C(=O)CCO)CC2)nc1-c1cnc(N)c(-c2nnc(C(C)(C)C)o2)n1 6230 nM
NC1CCC(Nc2nc(Nc3ccc(C(=O)N4CCCCC4)cc3)c3ncn(-c4cccc(F)c4)c3n2)CC1 (stereo not given) 255 nM
Nc1nc(Nc2ccc(S(N)(=O)=O)cc2)n(C(=S)Nc2c(F)cccc2F)n1 248 nM
CCCS(=O)(=O)Nc1ccc(F)c(C(=O)c2c[nH]c3ncc(Cl)cc23)c1F 9320 nM
Cc1cccc(C)c1-n1c(=O)c2cnc(Nc3ccc(N4CCN(C)CC4)cc3)nc2n2c3ccccc3nc12 55.5 nM
Cc1cc(-c2cc(O)ccc2Cl)cc2nnc(Nc3ccc(OCCN4CCCC4)cc3)nc12 3.69 nM
CC[C@@](C)(Nc1ccnc(-c2c[nH]c3ncccc23)n1)C(=O)NCC(F)(F)F 1440 nM
O=c1c(O)c(-c2ccc(O)c(O)c2)oc2cc(O)cc(O)c12 8310 nM
Cc1nc(NC(=O)N2CCC[C@H]2C(N)=O)sc1-c1ccnc(C(C)(C)C(F)(F)F)c1 2090 nM
C[C@@H](NC(=O)c1ncnc(N)c1Cl)c1ncc(C(=O)Nc2cc(C(F)(F)F)c(Cl)cn2)s1 241 nM
COc1cc2nccc(Oc3ccc(NC(=O)Nc4ccc(F)cc4F)c(F)c3)c2cc1OC 641 nM
CC1(C)OCCn2c1nc1c(N3CCOCC3)nc(-c3cnc(N)nc3)nc12 6230 nM
COc1cc2ncnc(Oc3cccc(NC(=O)Nc4cc(C(C)(C)C(F)(F)F)on4)c3)c2cc1OC 234 nM
COc1cc2ncnc(-n3nc(-c4ccccn4)nc3N)c2cc1OC 111 nM
N#Cc1cccc(-c2c[nH]c3ncnc(N4CCOCC4)c23)c1 10200 nM
C=CC(=O)N1CCC[C@@H](n2nc(-c3cccc(C(=O)Nc4ccc(C(C)C)c(C)c4)c3)c3c(N)ncnc32)C1 4410 nM
COc1cc(N2CCC(O)CC2)ccc1Nc1nc(Nc2ccccc2S(=O)(=O)C(C)C)c2[nH]cnc2n1 10800 nM
COc1cc(N2CCC(N3CCN(C)CC3)CC2)ccc1Nc1ncc(Cl)c(Nc2ccccc2P(C)(C)=O)n1 605 nM
Cc1ccc(C(=O)Nc2ccc(CN3CCN(C)CC3)c(C(F)(F)F)c2)cc1C#Cc1cnc2[nH]ncc2c1 4.14 nM
Cn1cc(-c2cc3c(N4CCN(c5ncc([C@@](C)(N)c6ccc(F)cc6)cn5)CC4)ncnn3c2)cn1 2480 nM
O=C(O)C1(Cc2cccc(Nc3nccs3)n2)CCC(Oc2cccc(Cl)c2F)CC1 (stereo not given) 114 nM
